From PubChem BioAssay (EPA / NIEHS)
Inconclusive results are not listed. Activity calls are given as the source filed them. How the source made its calls: active means hit-call score of the fitted dose curve at least 0.9, where 1 is the maximum; inconclusive means response in the unintended direction; inactive means score below 0.9.

read-out: xenobiotic metabolism (CYP2C9), CYP2C9 (gene 1559); assay: CLD_CYP2C9_6hr: CellzDirect (CLD) Gene Expression Assay for xenobiotic metabolism (CYP2C9) at 6 hours (AID 2283664)
Experimental: CLD_6hr is a cell-based, multiplexed-readout assay that uses hepatocyte, a human liver primary cell, with measurements taken at 6 hours after chemical dosing in a 96-well plate.CLD_CYP2C9_6hr is one of 16 assay component(s) measured or calculated from the CLD_6hr assay. It is designed to make measurements of mRNA induction, a form of inducible reporter, as detected with chemiluminescence signals by Quantitative Nuclease Protection Assay (qNPA) technology.Data from the assay component CLD_CYP2C9_6hr was analyzed at the endpoint, CLD_CYP2C9_6hr, in the positive analysis fitting direction relative to DMSO as the negative control and baseline of activity. Using a type of inducible reporter, gain-of-signal activity can be used to understand changes in the reporter gene as they relate to the gene CYP2C9. Furthermore, this assay endpoint can be referred to as a primary readout. To generalize the intended target to other relatable targets, this assay endpoint is annotated to the cyp intended target family, where subfamily is xenobiotic metabolism.
Human hepatocyte cultures were treated daily for two consecutive days with fresh dosing solutions containing appropriate concentrations of the 320 ToxCast chemicals (chemical identities were blinded to CellzDirect and other ToxCast collaborators), vehicle control (0.2% DMSO), and positive control inducers as summarized in Table 1. Due to the large number of treatment groups and chemicals examined, the ToxCast chemicals were divided into two groups (spanning two independent cultures of hepatocytes from separate donor preparations (Hu778: ToxCast plates 1 and 2; Hu776: ToxCast plates 3 and 4). Each preparation of human hepatocyte cultures was treated with respective vehicle control, medium only control, set of six positive controls/reference chemicals for the five hepatic receptor pathways, and a subset of eight of the ToxCast chemicals (indoxacarb, pyrithiobac-sodium, norflurazon, cyhalofop-butyl, methomyl, thiram, acetochlor, and propiconazole). These replicate data, coupled with internal replicates designed within the blinded ToxCast chemical library, provided additional data to evaluate interindividual differences between hepatocyte preparations and their potential impact on chemical profiles.Cell morphology and integrity were evaluated using phase-contrast microscopy as an indicator of hepatocyte cell health (Tyson & Green, 1987). Cultures for each treatment group (i.e., media, vehicle [0.2% DMSO], positive control inducers [multiple concentrations], and the ToxCast chemicals [multiple concentrations]) were observed and cell morphology was assessed relative to vehicle control cultures at each harvest time point (0, 6, 24, or 48 h). […] Images were evaluated at the conclusion of the study to assess changes in cell integrity and account for the effects of chemical exposure on uncharacteristic changes in concentration-dependent gene expression profiles. The results from these determinations of apparent cytotoxicity were annotated (yes/no) alongside the corresponding qNPA data for reference.At the conclusion of each treatment period, hepatocyte cultures (96-well) were washed with 1 volume of HBSS, lysed by addition of 25 ul ArrayPlate lysis buffer (HTG, Tucson, AZ), and 70 ul/well of Denaturation Oil, denatured by incubation at 95C for 10 min, and frozen at approximately -70C until analysis by nuclease protection assay (qNPA) (Roberts et al., 2007). For qNPA analysis, cell lysates were thawed at 50C for approximately 30 min, qNPA probes were added, and samples were incubated at 95C for 10 min to begin the detection process by denaturing the target RNA, dissociating the duplexes and secondary structure hybridization. At the conclusion of the hybridization period, S1 nuclease reagent was added to each sample to digest all nonprotected nucleotides at 50C for 60-90 min. […]

Compound | outcome
O=C(O)COc1ccc(Cl)cc1Cl | inactive
CNC(=O)CSP(=S)(OC)OC | inactive
COC(=O)c1ccccc1S(=O)(=O)NC(=O)N(C)c1nc(C)nc(OC)n1 | inactive
[2H]C1([2H])[n+]2ccccc2-c2cccc[n+]2C1([2H])[2H] | inactive
Cc1[nH]c(=O)n(C(C)(C)C)c(=O)c1Cl | inactive
CCC(C)(NC(=O)c1cc(Cl)c(C)c(Cl)c1)C(=O)CCl (centres undefined) | inactive
COC(=O)c1ccccc1CS(=O)(=O)NC(=O)Nc1nc(OC)cc(OC)n1 | inactive
C[C@H]1[C@H](c2ccc(Cl)cc2)SC(=O)N1C(=O)NC1CCCCC1 | inactive
OCCOc1ccccc1 | inactive
CNC(=O)Oc1ccccc1OC(C)C | inactive
Cc1cc(C)nc(NC(=O)NS(=O)(=O)c2ccccc2C(=O)OC2COC2)n1 | inactive
CC1(c2ccc(Oc3ccccc3)cc2)OC(=O)N(Nc2ccccc2)C1=O (centres undefined) | inactive
O=C(O)CCCOc1ccc(Cl)cc1Cl | inactive
O=C(NC(=O)c1c(F)cccc1F)Nc1ccc(OC(F)(F)C(F)OC(F)(F)F)c(Cl)c1 (centres undefined) | inactive
CCCN(CCOc1c(Cl)cc(Cl)cc1Cl)C(=O)n1ccnc1 | inactive
O=[N+]([O-])/N=C1\NCCN1Cc1ccc(Cl)nc1 | inactive
Oc1cc(Cl)ccc1Oc1ccc(Cl)cc1Cl | inactive
CCc1ccc(C(=O)NN(C(=O)c2cc(C)cc(C)c2)C(C)(C)C)cc1 | inactive
COc1cc(OC)nc(NC(=O)NS(=O)(=O)c2cc(NC=O)ccc2C(=O)N(C)C)n1 | inactive
